A selection: hits, their analogues and other compounds. The true share with any hit is near 1.8%.
PolyA inh – blocks polyadenylation in yeast reporter cells. S. cerevisiae SKY197-pL101 polyadenylation reporter, beta-gal luminescence; efflux-impaired pdr1/pdr3 knockout yeast; score 100 = 6 SD above DMSO. activity score, % at 12 µM. actives 0.02% (n = 300,000). AID 1875;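 active means lowest replicate activity score at least 50, where 100 means six control SD above control mean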;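 further: yeast exposed to compound for 9 h at 30 °C; higher score means more reporter readthrough which indicates perturbed polyadenylation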
SUMO Mot1 rescue – SUMOylation pathway inhibition by Mot1-301 growth rescue | growth rescue, % at 18.8 µM | actives 1% (n = 320,000) | AID 2716 | S. cerevisiae Mot1-301 growth rescue, ATP luminescence, 38.5C; percent above DMSO median, 100 means doubled;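 active means every valid replicate shows activation above 250% relative to neutral control wells; inactive means the rest, any valid replicate at or below 250%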
NALP1 inh – inhibitors of NALP1 inflammasome in yeast; S. cerevisiae NALP1/ASC/caspase-1 growth, X-gal OD620, 72 h; inhibition, % at 10 µM; actives 0.61% (n = 280,000); AID 2071; in the data active means inhibition mostly above about 24%, no sharp cut-off; inactive means mostly below about 32%
NALP3 yeast inh – NALP3 inhibition in yeast. actives 0.39% (n = 330,000). inhibition, % at 10 µM. Yeast reconstituted NLRP3/ASC/caspase-1, beta-gal luminescence, 24 h;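 active means inhibition of 50% or more; inactive means inhibition below 50%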
Hits are given with their value; - = inactive; . = no result given.

SMILES	PolyA inh	SUMO Mot1 rescue	NALP1 inh	NALP3 yeast inh
CCOC(=O)C1C(c2ccc(O)c(OC)c2)NC(=O)NC1(O)C(F)(F)F (stereo unspecified)	-	-	34	-
CCSc1nnc(-c2c[nH]c3ccccc23)o1	-	-	37	-
COc1cc(/C=N/NS(=O)(=O)c2ccc(C)cc2)ccc1OCc1ccc(C(=O)O)cc1	-	-	-	-
COC(=O)c1ccc2c(c1)C(C)(C)C(/C=C/c1ccc(O)cc1)=[N+]2C	-	-	52	-
COc1cccc(C(=O)Nc2ccc(NC(=O)Cc3ccccc3)cc2)c1	-	-	-	-
O=C(Nc1ccc(-c2nnn(CC(=O)N3CCN(C(=O)c4ccco4)CC3)n2)cc1)c1ccc(F)cc1	-	-	-	-
CCOC(=O)CCC(=O)O[C@H]1[C@H](O[C@@H]2[C@@H](C)[C@H](O[C@H]3C[C@@](C)(OC)[C@@H](O)[C@H](C)O3)[C@@H](C)C(=O)O[C@H](CC)[C@@](C)(O)[C@H](O)[C@@H](C)C(=O)[C@H](C)C[C@@]2(C)O)O[C@H](C)C[C@@H]1N(C)C	-	-	92	.
O=C(C#Cc1ccccc1)c1ccco1	-	-	44	-
CCCCCCCCCCCC(=O)NC(C(=O)O)C(O)c1ccccc1 (stereo unspecified)	-	-	27	-
COCCCNCCCCOc1ccc(Br)cc1Cl	-	280.0	-	-
CSc1nn(-c2ccc(C(=O)OC(C(=O)NC(N)=O)C(C)C)cc2)c(=S)s1 (stereo unspecified)	-	-	38	-
O=C(O)Cn1cc(C(=S)N2CCCCC2)c2ccccc21	.	-	-	-
CC(=O)NC(=S)Nc1cc(C(=O)O)ccc1Cl	-	-	-	-
CCC(c1nnc(SCC(=O)Nc2ccc(C(C)=O)cc2)n1C1CCCCC1)N(C)C (stereo unspecified)	-	-	-	-
CCc1nc(Nc2ccc3c(c2)OCCO3)c2oc3ccccc3c2n1	-	-	34	-
Cc1cccc(CN2CCSCC2)c1	-	-	-	-
CCCC(=O)Nc1nnc(/C=C/c2ccc(OC)cc2)s1	-	-	-	-
CSc1nc(-c2ccccc2)nc(N2CCCC2)c1C(C)=O	-	-	-	-
O=C(Oc1cccc2cccnc12)c1cccc(N2C(=O)C3C4CCC(C4)C3C2=O)c1 (stereo unspecified)	-	-	-	-
CCOc1ccccc1NC(=O)COC(=O)Cc1cccs1	-	-	-	-
COc1ccc(C2c3[nH]c4ccccc4c3C[C@H]3C(=O)N(c4ccccc4C(=O)N4CCC(C(=O)O)CC4)C(=O)N23)cc1 (stereo partly specified)	-	342	-	-
CCC(C)NC(=O)C(=O)NCc1ccccn1 (stereo unspecified)	-	-	-	-
CC(C)(C)c1cc2cccnc2n1Cc1cccc(Cl)c1	-	-	46.0	-
COc1ccc(-n2cc(CN(C)C(C)c3ccncn3)c(-c3cccc(F)c3)n2)cc1 (stereo unspecified)	-	-	-	-
CCOC(=O)c1sc(-c2cccc(C(F)(F)F)c2)nc1O	-	-	-	-
SMILES	PolyA inh	SUMO Mot1 rescue	NALP1 inh	NALP3 yeast inh
CNc1cc(CSC)nc(SCc2ccc(Cl)cc2Cl)n1	-	-	33	-
COCc1nnc(NC(=O)CC(c2ccccc2)c2ccccc2)s1	-	-	-	-
COC(=O)c1cnc(NNS(=O)(=O)c2ccc(Cl)cc2)nc1C(F)(F)F	-	-	-	-
Cc1cc(C)c(O)c(-c2cc(C(=O)Nc3cccnc3)[nH]n2)c1	-	-	-	-
CN(C)c1ccc(NS(=O)(=O)c2ccc(-c3csnn3)cc2)cc1	-	-	43	-
O=C(CSc1n[nH]c(-c2cccnc2)n1)Nc1cccc(Cl)c1	-	-	-	-
CC1(C)CC(=O)/C(=N/Nc2ccc(Cl)cc2)CO1	-	275	-	-
COc1ccc(-n2cc(CNCCc3cnc[nH]3)c(-c3cccc(F)c3)n2)cc1	-	-	27	-
COc1ccc(OCC(O)Cn2c(Nc3cccc(C)c3)nc3c2c(=O)n(C)c(=O)n3C)cc1 (stereo unspecified)	-	.	-	-
O=C(Cn1cc2c(n1)CCCC2)NCCCN1CCN(Cc2ccccc2)CC1	-	-	-	-
CNC(CC(=O)c1ccc([N+](=O)[O-])cc1)C(Cl)(Cl)Cl (stereo unspecified)	.	-	115	.
CNC(=O)CSc1cnc2ccccc2n1	-	-	-	-
C=CCn1c(SCC(=O)c2c(N)n(C)c(=O)n(C)c2=O)nnc1-c1ccccc1F	-	-	37	-
COc1ccc(C(=O)Nc2cccc3nc(C)ccc23)cc1OC	-	549	-	-
COc1ccc2c(c1)C=C(CN1CCC(CO)(CCc3ccccc3)CC1)CO2	-	-	-	-
COc1ccc(C(=O)CC(=O)c2ccc(F)cc2)cc1	-	-	.	-
COCCNS(=O)(=O)c1cccn1-c1ncc(C(F)(F)F)cc1Cl	-	-	40	-

Screens: PubChem, several laboratories
